The record followed here is ChEMBL document CHEMBL2218924, “A broad activity screen in support of a chemogenomic map for kinase signalling research and drug discovery” (Biochem J, 2013).

The target in assay [1] is T1, Serine/threonine-protein kinase haspin (Homo sapiens) (UniProt Q8TF76).
T1 sequence (whole entry): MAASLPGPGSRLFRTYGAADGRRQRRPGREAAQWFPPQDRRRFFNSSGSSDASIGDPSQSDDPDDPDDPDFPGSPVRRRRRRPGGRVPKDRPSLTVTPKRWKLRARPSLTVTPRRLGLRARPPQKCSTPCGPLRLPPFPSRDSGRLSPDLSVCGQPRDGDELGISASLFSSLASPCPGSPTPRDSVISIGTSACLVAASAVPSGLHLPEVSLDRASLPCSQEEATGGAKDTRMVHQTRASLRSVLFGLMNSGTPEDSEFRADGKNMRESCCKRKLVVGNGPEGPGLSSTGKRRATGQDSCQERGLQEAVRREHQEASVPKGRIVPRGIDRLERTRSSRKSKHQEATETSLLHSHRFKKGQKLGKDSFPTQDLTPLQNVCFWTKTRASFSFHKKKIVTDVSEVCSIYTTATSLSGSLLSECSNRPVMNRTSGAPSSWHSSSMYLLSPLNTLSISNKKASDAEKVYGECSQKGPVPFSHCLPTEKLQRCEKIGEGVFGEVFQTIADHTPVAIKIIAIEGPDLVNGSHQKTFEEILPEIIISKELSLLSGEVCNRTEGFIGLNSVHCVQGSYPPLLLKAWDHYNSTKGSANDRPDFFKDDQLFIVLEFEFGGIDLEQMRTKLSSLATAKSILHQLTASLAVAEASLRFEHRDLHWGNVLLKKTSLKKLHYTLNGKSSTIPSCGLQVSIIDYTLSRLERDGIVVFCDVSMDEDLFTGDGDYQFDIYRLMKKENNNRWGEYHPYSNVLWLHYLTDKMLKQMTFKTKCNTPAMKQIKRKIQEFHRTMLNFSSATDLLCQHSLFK
The following applies: at 1 µM.

The target in assay [2] is T1, Serine/threonine-protein kinase haspin (Homo sapiens). As to conditions: at 10 µM; call rule not given here.
Assay [3] deals with Tyrosine-protein kinase HCK (Homo sapiens) (UniProt P08631). The following applies: at 1 µM.
Assay [4] has the same target. The following applies: at 10 µM.
Assay [5] has the same target. As to conditions: at 1 µM. This is another data set of the same source.
The target is the same in assay [6]. As to conditions: at 10 µM. This is another data set of the same source.
Assay [7] addresses Protein kinase C eta type (Homo sapiens) (UniProt P24723). The following applies: at 1 µM.
For assay [8] the target is unchanged. The following applies: at 10 µM.
Assay [9] concerns the target T2, Protein kinase C iota type (Homo sapiens) (UniProt P41743).
T2 sequence (whole entry): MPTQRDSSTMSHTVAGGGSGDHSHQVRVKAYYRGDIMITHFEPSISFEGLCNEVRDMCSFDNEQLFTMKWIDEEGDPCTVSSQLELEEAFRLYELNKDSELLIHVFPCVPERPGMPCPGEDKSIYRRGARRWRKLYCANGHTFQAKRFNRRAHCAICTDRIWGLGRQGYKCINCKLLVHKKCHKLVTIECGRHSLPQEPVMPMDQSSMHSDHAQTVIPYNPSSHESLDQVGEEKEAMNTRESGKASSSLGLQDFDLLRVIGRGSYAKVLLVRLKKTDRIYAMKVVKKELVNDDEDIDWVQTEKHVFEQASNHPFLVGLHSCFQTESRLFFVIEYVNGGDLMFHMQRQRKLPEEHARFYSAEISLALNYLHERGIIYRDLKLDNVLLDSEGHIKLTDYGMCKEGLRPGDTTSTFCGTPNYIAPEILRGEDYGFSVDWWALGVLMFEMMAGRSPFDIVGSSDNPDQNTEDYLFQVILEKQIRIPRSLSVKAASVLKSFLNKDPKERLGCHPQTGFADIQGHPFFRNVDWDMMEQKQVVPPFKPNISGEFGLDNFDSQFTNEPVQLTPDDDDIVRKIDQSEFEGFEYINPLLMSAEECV
As to conditions: at 1 µM.

The target in assay [10] is T2, Protein kinase C iota type (Homo sapiens). As to conditions: at 10 µM.
For assay [11], the target named is T3, Serine/threonine-protein kinase D1 (Homo sapiens) (UniProt Q15139).
T3 sequence (whole entry): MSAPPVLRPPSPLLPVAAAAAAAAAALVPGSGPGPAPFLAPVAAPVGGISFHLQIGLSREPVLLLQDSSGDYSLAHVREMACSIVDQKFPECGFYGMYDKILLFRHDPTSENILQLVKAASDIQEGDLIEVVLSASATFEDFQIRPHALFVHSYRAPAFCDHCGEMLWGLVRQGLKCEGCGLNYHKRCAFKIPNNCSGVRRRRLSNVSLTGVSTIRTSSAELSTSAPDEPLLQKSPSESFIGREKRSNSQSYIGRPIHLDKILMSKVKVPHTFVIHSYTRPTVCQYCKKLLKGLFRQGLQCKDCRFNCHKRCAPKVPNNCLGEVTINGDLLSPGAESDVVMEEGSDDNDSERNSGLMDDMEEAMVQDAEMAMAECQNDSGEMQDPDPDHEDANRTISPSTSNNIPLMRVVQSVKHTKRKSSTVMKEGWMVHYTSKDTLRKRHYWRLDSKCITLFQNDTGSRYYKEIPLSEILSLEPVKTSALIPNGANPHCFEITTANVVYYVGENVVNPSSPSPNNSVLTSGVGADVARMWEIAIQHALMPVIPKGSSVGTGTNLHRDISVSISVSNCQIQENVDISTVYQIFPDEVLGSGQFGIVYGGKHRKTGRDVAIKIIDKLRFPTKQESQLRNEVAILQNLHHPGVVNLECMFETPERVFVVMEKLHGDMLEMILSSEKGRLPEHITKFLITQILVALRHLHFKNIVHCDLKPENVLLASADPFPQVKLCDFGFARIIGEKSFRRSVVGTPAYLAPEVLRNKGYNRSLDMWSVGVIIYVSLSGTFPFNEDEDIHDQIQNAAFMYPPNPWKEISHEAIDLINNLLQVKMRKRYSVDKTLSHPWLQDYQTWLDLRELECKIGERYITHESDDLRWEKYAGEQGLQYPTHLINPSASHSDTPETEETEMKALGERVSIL
The following applies: at 1 µM.

Assay [12] deals with Protein kinase C theta type (Homo sapiens) (UniProt Q04759). As to conditions: at 1 µM.
The target is the same in assay [13]. As to conditions: at 10 µM.
For assay [14], the target named is T3, Serine/threonine-protein kinase D1 (Homo sapiens). As to conditions: at 10 µM.
The target in assay [15] is T4, Serine/threonine-protein kinase D2 (Homo sapiens) (UniProt Q9BZL6).
T4 sequence (whole entry): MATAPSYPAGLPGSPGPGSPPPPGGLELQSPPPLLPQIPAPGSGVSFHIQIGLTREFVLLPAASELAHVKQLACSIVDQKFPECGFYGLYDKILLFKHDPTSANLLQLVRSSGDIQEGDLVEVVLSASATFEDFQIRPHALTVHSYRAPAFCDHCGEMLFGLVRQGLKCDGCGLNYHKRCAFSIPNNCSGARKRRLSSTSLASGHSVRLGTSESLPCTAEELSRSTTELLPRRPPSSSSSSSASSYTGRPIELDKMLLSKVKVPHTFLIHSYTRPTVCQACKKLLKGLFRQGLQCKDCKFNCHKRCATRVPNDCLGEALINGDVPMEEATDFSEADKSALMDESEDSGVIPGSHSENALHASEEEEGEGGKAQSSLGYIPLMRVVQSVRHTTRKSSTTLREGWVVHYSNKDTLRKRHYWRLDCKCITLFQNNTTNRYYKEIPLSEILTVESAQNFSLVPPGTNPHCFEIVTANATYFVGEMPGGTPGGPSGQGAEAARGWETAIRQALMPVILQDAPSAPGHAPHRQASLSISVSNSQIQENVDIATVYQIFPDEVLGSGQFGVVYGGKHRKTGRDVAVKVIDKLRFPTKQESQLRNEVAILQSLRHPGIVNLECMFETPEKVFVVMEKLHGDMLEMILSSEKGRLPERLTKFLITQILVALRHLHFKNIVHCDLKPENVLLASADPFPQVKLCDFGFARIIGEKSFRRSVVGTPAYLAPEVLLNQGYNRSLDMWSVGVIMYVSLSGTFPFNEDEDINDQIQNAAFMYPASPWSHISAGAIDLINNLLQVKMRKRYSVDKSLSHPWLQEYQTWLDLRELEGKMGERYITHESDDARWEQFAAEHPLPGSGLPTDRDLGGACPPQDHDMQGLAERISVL
As to conditions: at 1 µM.

The target of assay [16] is T4, Serine/threonine-protein kinase D2 (Homo sapiens). The following applies: at 10 µM.
Assay [17] has as its target Homeodomain-interacting protein kinase 3 (Homo sapiens) (UniProt Q9H422). As to conditions: at 10 µM.
The target in assay [18] is Insulin-like growth factor 1 receptor (Homo sapiens) (UniProt P08069). As to conditions: at 1 µM.
For assay [19] the target is unchanged. As to conditions: at 10 µM.
In assay [20] the target is T5, Protein kinase C zeta type (Homo sapiens) (UniProt Q05513).
T5 sequence (whole entry): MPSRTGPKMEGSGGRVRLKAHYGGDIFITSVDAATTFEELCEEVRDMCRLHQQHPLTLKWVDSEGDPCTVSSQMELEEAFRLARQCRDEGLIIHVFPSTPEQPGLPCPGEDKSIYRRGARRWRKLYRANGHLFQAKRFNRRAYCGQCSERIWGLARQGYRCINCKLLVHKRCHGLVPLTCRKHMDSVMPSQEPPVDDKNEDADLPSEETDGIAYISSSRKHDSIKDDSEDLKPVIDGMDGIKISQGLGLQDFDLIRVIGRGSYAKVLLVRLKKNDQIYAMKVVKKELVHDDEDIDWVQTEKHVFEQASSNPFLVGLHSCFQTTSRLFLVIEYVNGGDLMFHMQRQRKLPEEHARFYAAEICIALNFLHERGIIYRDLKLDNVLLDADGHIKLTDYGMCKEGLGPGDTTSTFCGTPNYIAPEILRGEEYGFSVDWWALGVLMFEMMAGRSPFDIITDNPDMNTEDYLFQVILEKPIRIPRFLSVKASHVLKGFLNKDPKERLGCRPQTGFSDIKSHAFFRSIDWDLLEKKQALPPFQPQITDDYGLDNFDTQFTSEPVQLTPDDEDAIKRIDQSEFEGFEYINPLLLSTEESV
As to conditions: at 10 µM.

As a reminder, the residual activity is the signal under treatment as a percentage of the control signal.

Insulin-like growth factor 1 receptor (Homo sapiens), sequence (P08069 31-736 limits assumed): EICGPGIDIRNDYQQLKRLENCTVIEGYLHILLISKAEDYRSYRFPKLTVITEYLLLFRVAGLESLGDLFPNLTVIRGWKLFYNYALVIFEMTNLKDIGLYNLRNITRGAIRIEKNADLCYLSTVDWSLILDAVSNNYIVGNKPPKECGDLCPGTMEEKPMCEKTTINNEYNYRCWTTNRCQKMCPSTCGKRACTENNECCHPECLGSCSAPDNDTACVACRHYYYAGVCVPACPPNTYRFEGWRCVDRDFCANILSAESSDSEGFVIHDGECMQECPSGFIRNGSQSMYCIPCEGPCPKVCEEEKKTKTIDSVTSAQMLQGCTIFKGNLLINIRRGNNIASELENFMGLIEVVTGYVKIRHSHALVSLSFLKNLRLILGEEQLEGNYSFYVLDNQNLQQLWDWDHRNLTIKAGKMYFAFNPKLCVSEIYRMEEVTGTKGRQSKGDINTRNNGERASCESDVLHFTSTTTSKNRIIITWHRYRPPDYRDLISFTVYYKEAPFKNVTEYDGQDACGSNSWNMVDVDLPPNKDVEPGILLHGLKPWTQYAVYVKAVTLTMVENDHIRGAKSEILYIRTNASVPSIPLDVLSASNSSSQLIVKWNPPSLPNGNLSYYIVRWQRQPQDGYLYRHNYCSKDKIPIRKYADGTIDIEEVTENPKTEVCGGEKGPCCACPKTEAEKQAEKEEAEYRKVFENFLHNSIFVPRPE
Insulin-like growth factor 1 receptor (Homo sapiens), sequence (P08069 741-1367 limits assumed): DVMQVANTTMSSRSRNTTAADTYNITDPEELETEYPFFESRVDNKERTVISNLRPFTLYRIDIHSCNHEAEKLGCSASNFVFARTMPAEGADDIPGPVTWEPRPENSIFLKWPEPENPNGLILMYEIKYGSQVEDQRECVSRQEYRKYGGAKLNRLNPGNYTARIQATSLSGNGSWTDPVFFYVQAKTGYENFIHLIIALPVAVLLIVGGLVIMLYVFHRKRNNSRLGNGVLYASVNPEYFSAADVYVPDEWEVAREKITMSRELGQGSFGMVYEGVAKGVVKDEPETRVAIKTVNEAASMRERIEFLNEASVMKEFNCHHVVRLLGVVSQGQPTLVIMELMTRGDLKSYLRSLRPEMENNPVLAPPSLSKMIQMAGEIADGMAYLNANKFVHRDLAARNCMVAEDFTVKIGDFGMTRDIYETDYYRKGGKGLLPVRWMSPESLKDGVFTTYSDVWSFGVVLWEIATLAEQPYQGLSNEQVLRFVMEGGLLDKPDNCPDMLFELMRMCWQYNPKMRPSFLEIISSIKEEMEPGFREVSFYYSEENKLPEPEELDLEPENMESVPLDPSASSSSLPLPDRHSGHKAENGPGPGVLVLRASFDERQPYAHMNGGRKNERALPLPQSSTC
Protein kinase C eta type (Homo sapiens), sequence (P24723 whole entry): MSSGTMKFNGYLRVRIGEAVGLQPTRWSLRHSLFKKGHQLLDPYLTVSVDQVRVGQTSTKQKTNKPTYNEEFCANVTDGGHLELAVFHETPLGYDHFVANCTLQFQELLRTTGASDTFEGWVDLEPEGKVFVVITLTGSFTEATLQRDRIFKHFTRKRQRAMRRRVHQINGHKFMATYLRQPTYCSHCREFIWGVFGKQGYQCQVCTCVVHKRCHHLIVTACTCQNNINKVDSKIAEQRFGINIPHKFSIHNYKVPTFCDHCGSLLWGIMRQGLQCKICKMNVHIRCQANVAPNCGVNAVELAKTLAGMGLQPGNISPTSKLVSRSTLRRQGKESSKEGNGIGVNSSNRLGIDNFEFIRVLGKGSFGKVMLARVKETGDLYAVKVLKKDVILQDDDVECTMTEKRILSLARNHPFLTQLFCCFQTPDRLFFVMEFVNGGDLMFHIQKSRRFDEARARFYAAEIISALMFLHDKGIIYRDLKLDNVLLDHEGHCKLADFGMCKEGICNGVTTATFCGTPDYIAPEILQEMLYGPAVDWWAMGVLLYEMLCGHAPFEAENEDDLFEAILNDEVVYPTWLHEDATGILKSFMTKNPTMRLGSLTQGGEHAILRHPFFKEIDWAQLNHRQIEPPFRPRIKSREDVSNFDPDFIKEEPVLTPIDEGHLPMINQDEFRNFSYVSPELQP
Tyrosine-protein kinase HCK (Homo sapiens), sequence (P08631 2-526 limits assumed): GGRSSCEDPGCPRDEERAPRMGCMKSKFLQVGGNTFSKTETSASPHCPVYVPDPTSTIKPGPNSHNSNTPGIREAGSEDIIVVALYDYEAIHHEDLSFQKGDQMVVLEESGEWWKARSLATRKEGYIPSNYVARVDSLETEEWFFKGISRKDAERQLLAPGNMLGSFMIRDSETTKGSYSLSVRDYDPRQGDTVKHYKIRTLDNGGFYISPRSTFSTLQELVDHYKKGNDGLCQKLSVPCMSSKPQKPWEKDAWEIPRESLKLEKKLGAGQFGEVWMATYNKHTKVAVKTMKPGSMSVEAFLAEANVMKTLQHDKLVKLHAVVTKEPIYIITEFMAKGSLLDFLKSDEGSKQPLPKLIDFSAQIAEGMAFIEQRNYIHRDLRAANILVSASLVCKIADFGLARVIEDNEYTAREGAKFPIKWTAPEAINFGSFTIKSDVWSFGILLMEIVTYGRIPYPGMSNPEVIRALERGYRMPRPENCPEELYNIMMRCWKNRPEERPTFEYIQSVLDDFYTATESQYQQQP
Protein kinase C theta type (Homo sapiens), sequence (Q04759 whole entry, looked up): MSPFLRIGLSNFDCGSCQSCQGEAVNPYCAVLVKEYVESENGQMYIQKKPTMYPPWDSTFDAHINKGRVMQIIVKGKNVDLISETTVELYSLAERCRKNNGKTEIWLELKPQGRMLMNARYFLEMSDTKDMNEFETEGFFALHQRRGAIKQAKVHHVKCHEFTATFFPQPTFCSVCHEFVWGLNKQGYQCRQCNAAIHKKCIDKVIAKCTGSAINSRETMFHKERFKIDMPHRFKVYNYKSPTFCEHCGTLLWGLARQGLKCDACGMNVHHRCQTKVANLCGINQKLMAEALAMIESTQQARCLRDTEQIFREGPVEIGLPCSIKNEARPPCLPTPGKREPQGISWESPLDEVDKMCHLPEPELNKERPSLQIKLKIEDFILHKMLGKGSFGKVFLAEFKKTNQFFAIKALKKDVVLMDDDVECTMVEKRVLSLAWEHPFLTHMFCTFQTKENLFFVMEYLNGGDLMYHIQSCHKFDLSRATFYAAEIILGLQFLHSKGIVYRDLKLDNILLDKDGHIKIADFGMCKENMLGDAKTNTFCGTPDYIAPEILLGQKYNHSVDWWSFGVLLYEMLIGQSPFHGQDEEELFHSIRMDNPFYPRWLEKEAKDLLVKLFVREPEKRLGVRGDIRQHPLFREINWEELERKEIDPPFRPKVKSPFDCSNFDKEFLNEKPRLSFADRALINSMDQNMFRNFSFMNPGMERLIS
Homeodomain-interacting protein kinase 3 (Homo sapiens), sequence (Q9H422 whole entry, looked up): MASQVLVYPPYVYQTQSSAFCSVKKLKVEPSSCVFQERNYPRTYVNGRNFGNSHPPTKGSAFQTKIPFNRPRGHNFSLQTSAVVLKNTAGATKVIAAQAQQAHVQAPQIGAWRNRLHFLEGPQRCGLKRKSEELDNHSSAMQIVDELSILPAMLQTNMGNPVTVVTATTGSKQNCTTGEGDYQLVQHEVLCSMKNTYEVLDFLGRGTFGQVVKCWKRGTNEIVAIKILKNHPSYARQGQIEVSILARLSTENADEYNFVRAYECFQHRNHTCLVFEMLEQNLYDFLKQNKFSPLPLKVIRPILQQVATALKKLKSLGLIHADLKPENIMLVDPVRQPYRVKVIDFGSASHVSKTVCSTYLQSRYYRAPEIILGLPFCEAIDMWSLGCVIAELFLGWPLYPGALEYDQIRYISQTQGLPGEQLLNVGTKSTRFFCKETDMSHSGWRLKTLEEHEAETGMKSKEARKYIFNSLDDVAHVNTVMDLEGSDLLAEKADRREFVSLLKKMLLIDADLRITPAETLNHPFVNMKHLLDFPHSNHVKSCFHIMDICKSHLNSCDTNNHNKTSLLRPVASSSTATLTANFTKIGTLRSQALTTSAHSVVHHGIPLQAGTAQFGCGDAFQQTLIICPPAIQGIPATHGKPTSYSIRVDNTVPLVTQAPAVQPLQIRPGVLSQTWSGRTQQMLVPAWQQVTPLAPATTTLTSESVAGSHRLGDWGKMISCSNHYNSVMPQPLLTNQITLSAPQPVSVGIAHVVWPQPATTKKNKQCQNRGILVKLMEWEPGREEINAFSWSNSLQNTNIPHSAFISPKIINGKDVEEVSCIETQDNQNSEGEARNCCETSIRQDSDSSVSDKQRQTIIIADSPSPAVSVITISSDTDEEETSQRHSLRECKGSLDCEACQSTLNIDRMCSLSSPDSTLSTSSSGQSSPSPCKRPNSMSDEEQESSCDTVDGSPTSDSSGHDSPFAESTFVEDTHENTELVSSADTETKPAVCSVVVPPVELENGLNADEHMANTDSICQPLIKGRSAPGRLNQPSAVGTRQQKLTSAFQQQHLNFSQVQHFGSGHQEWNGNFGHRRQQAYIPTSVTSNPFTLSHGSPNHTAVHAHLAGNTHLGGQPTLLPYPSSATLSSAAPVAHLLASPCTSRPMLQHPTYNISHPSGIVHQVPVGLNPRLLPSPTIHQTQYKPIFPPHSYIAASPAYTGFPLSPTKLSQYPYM

As for `N#CC(C#N)=C(N)/C(C#N)=C/c1ccc(O)cc1`, the residual activity in [1] was found to be 88%; in assay [2], 65%; in assay [3] it was 84%; in assay [4], 64%; in [5] it was 99%; in assay [6], 87%. The residual activity was 118% in assay [7]; 81% in [8]; 81% (inactive) in assay [9]; 75% in assay [10]; 93% in [11].

Regarding `Cc1cccc(-c2[nH]c(C(C)(C)C)nc2-c2ccc3c(c2)OCO3)n1`, the residual activity in [1] was 92%; in [2] it was 75%; in assay [3], 94%; in assay [4], 79%; in [5] it was 102%; in [6], 99%. Further, the residual activity in [7] is 84%; in assay [8] it was 80%; in [12], 96%; in assay [13] it was 95%; in assay [9] it was 85% (inactive); in assay [10], 76%. Also, the residual activity was determined as 72% in [14], 103% in assay [15] and 106% in [16].

For `CC#CC(=O)Nc1cc2c(Nc3ccc(F)c(Cl)c3)ncnc2cn1`, the residual activity is 95% in [17]; 119% in assay [1]; 98% in assay [2]; 85% in assay [3]; 88% in assay [4]; 95% in assay [5]. The residual activity in assay [6] was found to be 88%; in [18], 147%; in assay [19], 86%; in assay [20], 103%; in assay [7], 90%; in [8], 84%. Also, the residual activity in assay [12] was 96%; in [13], 96%; in assay [9], 87% (inactive); in assay [10], 106%; in [11] it was 89%; in assay [14] it was 84%. The values for the residual activity in assay [15] and in [16] were 105% and 114%, respectively.

`N#Cc1cnc2cnc(NCc3cccnc3)cc2c1Nc1ccc(F)c(Cl)c1`: the residual activity was 102% in assay [1]; 67% in assay [2]; 17% in assay [3]; 12% in assay [4]; 91% in [6]; 97% in [18]. Besides, the residual activity in [20] is 94%; in assay [7] it was 85%; in [8] it was 83%; in assay [12], 4%; in [13] it was 5%; in assay [11], 80%. For the same compound, the figures for the residual activity in assay [14], in [15] and in assay [16] were 39%, 101% and 91%, respectively.
